Assay results taken from PubChem BioAssay (NCI).
Compounds without any hit were thinned out: in the full panel of roughly 79,000, 15% have a hit. Rule as the data show it: active = growth inhibition above about 70%; inactive = the rest.

Assays:
[1] = NCI Yeast Anticancer Drug Screen. Data for the rad50 strain (AID 155);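 also: 0% = growth of vehicle-only cultures of the same strain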; settings: S. cerevisiae rad50 strain growth inhibition; at 50.0 µM; active compounds read high
Outline: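 Yeast carrying a defined DNA repair defect were exposed to test compounds, and growth was compared with vehicle-treated controls to give percent inhibition.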

[2] = NCI Yeast Anticancer Drug Screen. Data for the mec2-1 strain (AID 157); settings: S. cerevisiae mec2-1 strain, at 50.0 µM, active compounds read high
Outline: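 Readout is yeast growth inhibition, normalised to vehicle-treated controls, in the mec2-1 strain exposed to compound.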

[3] = NCI Yeast Anticancer Drug Screen. Data for the sgs1 mgt1 strain (AID 161);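 also: 0% = growth of cultures given vehicle only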; settings: S. cerevisiae sgs1 mgt1 strain, at 50.0 µM, active compounds read high
Outline: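 Growth of a repair-deficient yeast mutant was monitored after compound treatment and expressed as inhibition relative to vehicle-treated cultures.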

[4] = NCI Yeast Anticancer Drug Screen. Data for the cln2 rad14 strain (AID 165);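 also: 0% = growth equal to vehicle treated cultures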; settings: S. cerevisiae cln2 rad14 strain, at 50.0 µM, active compounds read high
Outline: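 Relative to vehicle controls, growth inhibition of compound-treated cln2 rad14 yeast was recorded.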

[5] = NCI Yeast Anticancer Drug Screen. Data for the bub3 strain (AID 167); settings: S. cerevisiae bub3 mutant strain, at 50.0 µM, active compounds read high
Outline: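 Compounds were applied to a genetically altered yeast strain carrying a cell-cycle control defect. Growth inhibition was scored against vehicle-treated controls.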

[6] = NCI Yeast Anticancer Drug Screen. Data for the mlh1 rad18 strain (AID 175); settings: S. cerevisiae mlh1 rad18 strain growth inhibition; at 50.0 µM; active compounds read high
Outline: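 Test agents were incubated with a yeast strain of defined genotype (DNA damage repair defect). Inhibition of growth was derived by comparison with vehicle-exposed cultures.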

Measured: growth inhibition

NC(Cc1c(F)c(F)c(F)c(F)c1F)C(=O)O (stereo unspecified)
inactive: [1] -2.6% | [2] 2.95% | [3] 11.2% | [4] -11.3% | [5] -12.1% | [6] -7.4%

CCOC(=O)C(C(=O)OCC)=C1N[C@H](C(=O)OCC)CS1
inactive: [1] -0.8% | [2] -17.5% | [3] -15.8% | [4] 13% | [5] -6.7% | [6] -22.8%

CC(=O)NC(=O)C(C(C)=O)c1ccccc1 (stereo unspecified)
inactive: [1] -5.8% | [2] -0.25% | [3] -7.35% | [4] 12.8% | [5] -7.75% | [6] -10.9%

OC1CCC(O)[C@H]2[C@@H]1[C@@H]1S[C@H]2c2ccccc21 (stereo partly specified)
inactive: [1] -2.55% | [2] -14.8% | [3] -22.4% | [4] 1.7% | [5] -10.3% | [6] -1.85%

N#CC(NNC(=O)Cc1ccccc1)c1ccccc1O (stereo unspecified)
inactive: [1] 0.8% | [2] -10% | [3] -2.05% | [4] -19.4% | [5] -21.7% | [6] -12.8%

CN(C)CC1CCCC/C1=N\OC(=O)c1ccccc1 (stereo unspecified)
inactive: [1] -6.9% | [2] -13.8% | [3] 4.15% | [4] 6.25% | [5] 5.8% | [6] 8.1%

Nc1ccc2nc3n(c(=O)c2c1)CCCCC3
inactive: [1] -25.1% | [2] -11.4% | [3] 1.4% | [4] 23.2% | [5] 0.65% | [6] 10.8%

COC(=O)C1=CCOc2c1c(C(=O)OC)nn2C
inactive: [1] -4.8% | [2] -8.15% | [3] -2.4% | [4] 6.1% | [5] -11.2% | [6] 24.9%

c1ccc(-c2csc(-c3nc(-c4ccccc4)cs3)n2)cc1
inactive: [1] -0.55% | [2] 50% | [3] 30.6% | [4] -6.85% | [5] 33% | [6] 60.6%

OC1OC2COC(c3ccccc3)OC2C(O)C1O (stereo unspecified)
inactive: [1] 4% | [2] -14.5% | [3] 8.15% | [4] -3.35% | [5] -3.3% | [6] -20.9%

CC1N(N2C(=O)CS(=O)(=O)C2C)C(=O)CS1(=O)=O (stereo unspecified)
inactive: [1] 11.2% | [2] -3.95% | [3] 25.3% | [4] 15.1% | [5] 1.35% | [6] 37%

CCCCCCCC[C@]1(O)C[C@H]2[C@@H]3CCc4cc(OC)ccc4[C@H]3CC[C@]2(C)[C@H]1O
inactive: [1] -3.45% | [2] -10.7% | [3] -1.15% | [4] 7.1% | [5] -11.2% | [6] 0.5%

N#C/C(C(N)=O)=C1\CCCc2sccc21
inactive: [1] -13.3% | [2] 5.9% | [3] -6.3% | [4] -30.1% | [5] -4.75% | [6] 3.4%

CCN(CC)c1ccc(NCC(O)c2cc(Cl)ccc2OC)cc1 (stereo unspecified)
inactive: [1] -11.8% | [2] -5.75% | [3] 15.6% | [4] 22.8% | [5] -6.3% | [6] -1.65%

CC(=O)NC(Cc1ccc(O)cc1)C(=O)O (stereo unspecified)
inactive: [1] 10.8% | [2] 5.25% | [3] -3.4% | [4] -19.4% | [5] -9.05% | [6] -3.45%

CCOC(=O)C1=C(C(=O)C(C)(C)C)C(c2ccc([N+](=O)[O-])cc2)C(C(=O)C(C)(C)C)=C(C(=O)OCC)N1
inactive: [1] 31.1% | [2] 21.4% | [3] 9.4% | [4] 27.4% | [5] 6.2% | [6] 14.3%

Cc1cc(N(CCC#N)CCC#N)ccc1/C=C1N=C(/C=C/c2ccccc2)OC(=O)N\1
inactive: [1] 14.7% | [2] -5% | [3] 4.7% | [4] -10.1% | [5] 1.15% | [6] -13.7%

O=C(O)CCSc1nc2c(=O)[nH][nH]c(=O)c2n1Cc1ccccc1
inactive: [1] 7.2% | [2] -13.2% | [3] 7.05% | [4] -53.1% | [5] -0.75% | [6] 9.7%

O/N=C1\CC2(N3CCOCC3)CCC1(Cc1ccccc1)CC2
inactive: [1] 36% | [2] 52.6% | [3] 60.2% | [4] 55.6% | [5] 38.8% | [6] 49.4%

Cc1ccc(S(=O)(=O)Nc2cccc3c(=O)[nH]cnc23)cc1
inactive: [1] 1.6% | [2] -13.8% | [3] 1.2% | [4] -37.2% | [5] 10.3% | [6] 18.8%

O=C(COc1cc(Cl)c(Cl)cc1Cl)Oc1ccccc1
inactive: [1] -0.3% | [2] 4.95% | [3] 7.65% | [4] -8.85% | [5] 8.5% | [6] 3.6%

CCCC(=O)Nc1ccc(OC)cc1
inactive: [1] 16.8% | [2] 11.2% | [3] 9.55% | [4] -43.2% | [5] -1.85% | [6] 1.9%

CC(C)OC(=O)N[C@@H]1c2ccccc2CC[C@H]1I
inactive: [1] 24.5% | [2] 5.8% | [3] 19.3% | [4] -36.5% | [5] 24.7% | [6] 3.55%

Nc1ncnc2c1ncn2C1C=COC(CO)C1O (stereo unspecified)
inactive: [1] 4.95% | [2] 1.05% | [3] -6.5% | [4] 2.5% | [5] -28.5% | [6] 20.4%

c1cnc2c(c1)-n1cccc1C1(CCOCC1)NN2
inactive: [1] -73.5% | [2] -30.2% | [3] -54.5% | [4] -11.3% | [5] -13.3% | [6] -40.9%

Cn1c(=O)c2[nH]c(=O)n(C)c2n(C)c1=O
inactive: [1] -5.35% | [2] 2.25% | [3] 12.6% | [4] -9.55% | [5] 16.5% | [6] 16.1%

O=C(/C=C/c1ccc(O)cc1)c1ccc(Cl)cc1
inactive: [1] -17.7% | [2] -22.9% | [3] -18.6% | [4] -36.9% | [5] 20.4% | [6] -16.4%

CCc1cc(C)cc(C(C)(C)C)c1
inactive: [1] 12.4% | [2] -17.8% | [3] 25.1% | [4] 7.15% | [5] -8.35% | [6] 22%

COc1ccc(Cl)cc1C(c1cc(Cl)ccc1OC)C(Cl)(Cl)Cl
inactive: [1] -7.35% | [2] -1.6% | [3] -9.05% | [4] -23.6% | [5] -16.6% | [6] -13.4%

O=C(O)C(CCS)(c1ccccc1)c1ccccc1
inactive: [1] 17.2% | [2] -5.7% | [3] 0.3% | [4] 20.2% | [5] 2.15% | [6] 2%

O=C(c1cccs1)c1ccc2ccccc2c1C(=O)O
inactive: [1] -6.95% | [2] -11% | [3] -0.85% | [4] 3.9% | [5] 58.5% | [6] 4.7%

Cc1ccc(NC(=O)c2ccccc2N)cc1
inactive: [1] -0.9% | [2] -8.5% | [3] -0.95% | [4] -16.8% | [5] -12.4% | [6] 18%

O=[N+]([O-])c1nccn1CCCNc1c2ccccc2nc2ccccc12
inactive: [1] 25.1% | [2] 7.95% | [3] 27.8% | [4] 23.1% | [5] 6.5% | [6] 17.9%

Nc1nc(-c2ccc(Cl)c(Cl)c2)cc(-c2cc(-c3ccc(Cl)c(Cl)c3)nc(N)n2)n1
inactive: [1] 24.9% | [2] 2.55% | [3] 7.55% | [4] 21.6% | [5] 4.2% | [6] 11%

c1cc2c3c(c1)ccc1cccc(c13)CC2
inactive: [1] 4.45% | [2] -34.1% | [3] 3.3% | [4] 1.5% | [5] -22.8% | [6] 13.9%

CC(C)=CCNC(N)=O
inactive: [1] 4.95% | [2] -3.8% | [3] -10.5% | [4] 11% | [5] 7.4% | [6] 2.15%

CO/C=C1/CCc2c(ccc3cc(OC)ccc23)C1=O
inactive: [1] -1.5% | [2] -8.75% | [3] 10.5% | [4] -0.8% | [5] 3.2% | [6] -6.55%

COc1ccc(Nc2nc3c(N)cc(C(F)(F)F)cc3nc2-c2ccccc2)cc1
inactive: [1] 10.7% | [2] 2.65% | [3] -1.7% | [4] 25.9% | [5] 6.1% | [6] 1.4%

N=C(Oc1ccccc1)c1ccccc1
inactive: [1] -1.95% | [2] -22.3% | [3] -12.6% | [4] -28.7% | [5] -13.1% | [6] 6.45%

Cc1cc2ccccc2c[n+]1CC(=O)c1ccc([N+](=O)[O-])cc1
inactive: [1] -4.1% | [2] 32.1% | [3] 62% | [4] -1.85% | [5] 7.35% | [6] 51.7%

CC(=S)N=Cc1c(C)[nH]n(-c2ccccc2)c1=O
inactive: [1] -49.4% | [2] -29.8% | [3] -41.4% | [4] 19.6% | [5] -57.7% | [6] -31.9%
